Source: PubChem BioAssay (EPA / NIEHS)
The source made the active and inactive calls. Rule for the calls: active = hit-call score of the fitted dose curve at least 0.9, where 1 is the maximum; inactive = score below 0.9.

The compounds below were run on sulfotransferase 2A1 (SULT2A1), SULT2A1 (gene 6822) (assay: LTEA_HepaRG_SULT2A1: Life Technologies and Expression Analysis (LTEA) Assay for sulfotransferase 2A1 (SULT2A1) using HepaRG (AID 2283531)). Conditions: mRNA level, 48 h; actives raise or lower the signal.
Procedure: LTEA_HepaRG is a cell based, multiplexed-readout assay that uses HepaRG, a human liver cell line, with measurements taken at 48 hours after chemical dosing on a 96-well plate.LTEA_HepaRG_SULT2A1 is one of 102 assay component(s) measured in the LTEA HepaRG cell culture assay. It is a marker of NR mediated transport.Data from the assay component LTEA_HepaRG_SULT2A1 was analyzed into 1 endpoint. This assay endpoint, LTEA_HepaRG_SULT2A1, was analyzed with bidirectional fitting relative to DMSO as the negative control and baseline of activity. Using a type of inducible reporter, measures of mRNA induction for gain or loss-of-signal activity can be used to understand regulation of transcription factor activity. To generalize the intended target to other relatable targets, this assay endpoint is annotated to the transferase intended target family, where the subfamily is sulfotransferase.
A total of 1060 chemcials from the ToxCast library were tested in eight-point concentration-response experiments. Cell culture and cytotoxicity assays were conducted at Thermo Fisher Scientific's Custom Services facility (Madison, WI). A single lot of human HepaRG cells (Thermo Fisher Scientific, Frederick, MD) was used for the cell culture experiments. 96-well format collagen type I coated plates of human HepaRG cells were prepared using established methods. Briefly, cryopreserved HepaRG cells were thawed, plated at a density of approximately 100,000 cells/well in HepaRG Thaw, Plate, and General Purpose media (HPRG770, Thermo Fisher Scientific), and incubated for 48 hours. 0.5% DMSO was selected as vehicle control to balance the requisite need of DMSO in HepaRG cultures to maintain differentiation (for example, baseline metabolism, proportions of hepatocytes vs. cholangiocytes), while enabling further hepatic receptor pathway activation (for example, PXR and CAR) in response to chemical exposure. 48 hours after plating, the culture medium was replaced with HepaRG Serum-Free Incudtion Media. Cells were exposed to each test chemical in duplicate and maintained in CO2 incubators for another 48 hours. Chemical plates were thawed to room temperature and 200x concentrations of treatment groups were prepared. 8-point conentration-reponse curves were made with the highest exposure at 100 uM, followed by half-log dilutions, all in 0.5% DMSO. Each test plate contained variouse controls, induction positive controls (1mM phenobarbital), cytotoxicity positive controls ([…] aflatoxin B1), vehicle controls (0.5% DMSO), and total lysis controls (0.5% DMSO). Cell morphology images were taken using an Essen IncuCyte FLR automated microscope, with six 96-well plates imaged in about 24 minutes. Images were captured and exported and JPEG files. Spent culture media was transfered to black-well plates for the LDH assay, and remaining media was sorted at -80 C for later use. Cells were treated with RLT buffer and frozen until shipped for gene expression analysis. Total RNA was isolated from the cell suspension in 75 uL of Buffer RLT (Qiagen, Germantown, MD 20874) by Quintiles/Expression Analysis (Durham, NC) using a custom isolation procedure. Total RNA from each plate well was transferred to a preamplification plate. Fluidigm's 96.96 Dynamic ArrayTM (Fluidigm, Amsterdam, the Netherlands) technology was used for gene expression analyses by quantitative reverse transcription polymerase chain reaction (qRT-PCR, performed by Quintiles/Expression Analysis, Durham, NC)89. Standard TaqManTM Assays (Applied Biosystems/ThermoFisher Scientific, Foster City, CA) were used to assess the expression of 93 genes selected based on their selectivity and sensitivity to important hepatic receptors known to be modulated by environmental chemicals; importance in human hepatocyte functionality; and hepatotoxicity. […]

Structure (SMILES)	AC50	outcome
CO/N=C(/C1=NOCCO1)c1ccccc1Oc1ncnc(Oc2ccccc2Cl)c1F	33.9 µM (active)	
COc1ccc(-c2ccccc2)cc1NNC(=O)OC(C)C		inactive
COc1cc(OC)nc(NC(=O)NS(=O)(=O)c2ncccc2OCC(F)(F)F)n1		inactive
CC1(C)C(C=C(Cl)Cl)C1C(=O)OC(C#N)c1cccc(Oc2ccccc2)c1 (stereo not given)		inactive
CCSC(=O)N1CCCCCC1		inactive
CCN(CC)C(=O)C(C)Oc1cccc2ccccc12 (stereo not given)		inactive
CC1(C)CON(Cc2ccccc2Cl)C1=O		inactive
CCC(C)n1c(=O)[nH]c(C)c(Br)c1=O (stereo not given)	24.9 µM (active)	
O=C(Nc1ccccc1-c1ccc(Cl)cc1)c1cccnc1Cl		inactive
Nc1c(Cl)c(F)nc(OCC(=O)O)c1Cl		inactive
COCC(=O)N(c1c(C)cccc1C)C(C)C(=O)OC (stereo not given)		inactive
CCOP(=S)(OCC)Oc1nc(Cl)n(C(C)C)n1		inactive
N#CN=C1SCCN1Cc1ccc(Cl)nc1		inactive
COP(=S)(OC)SCn1nnc2ccccc2c1=O		inactive
CS(=O)(=O)c1ccc(C(=O)C2C(=O)CCCC2=O)c([N+](=O)[O-])c1		inactive
COC(=O)NC(=S)Nc1ccccc1NC(=S)NC(=O)OC		inactive
CSC(=O)c1c(C(F)F)nc(C(F)(F)F)c(C(=O)SC)c1CC(C)C		inactive
Cc1cnc(C2=NC(C)(C(C)C)C(=O)N2)c(C(=O)O)c1 (stereo not given)		inactive
O=P(O)(O)CCCl		inactive
CCNC(=O)NC(=O)C(C#N)=NOC		inactive

Structure (SMILES)	AC50	outcome
COP(=O)(OC)O/C(C)=C/C(=O)N(C)C		inactive
O=c1n(Cl)c(=O)n(Cl)c(=O)n1Cl		inactive
O=C1C2CC=CCC2C(=O)N1SC(Cl)(Cl)Cl (stereo not given)		inactive
CN=C=S		inactive
CC(C)Nc1nc(Cl)nc(NC(C)C)n1		inactive
CS(=O)(=O)c1cc(C(F)(F)F)ccc1C(=O)c1cnoc1C1CC1		inactive
N#Cc1c[nH]cc1-c1cccc2c1OC(F)(F)O2	50 µM (active)	
Clc1nc(Cl)nc(Nc2ccccc2Cl)n1		inactive
Cn1c(-c2ccccc2)cc(-c2ccccc2)[n+]1C	50 µM (active)	
COC(=O)N(C(=O)N1CO[C@@]2(C(=O)OC)Cc3cc(Cl)ccc3C2=N1)c1ccc(OC(F)(F)F)cc1	65 µM (active)	
CCCC(=NOCC)C1=C(O)CC(CC(C)SCC)CC1=O (stereo not given)		inactive
Nc1cnn(-c2ccccc2)c(=O)c1Cl		inactive
CC1(C)C(C(=O)OC(C#N)c2cccc(Oc3ccccc3)c2)C1(C)C (stereo not given)		inactive
C=CCOC(=O)C(C)(C)OC(=O)c1cc(-n2c(=O)cc(C(F)(F)F)n(C)c2=O)ccc1Cl		inactive
CN/C(=N\[N+](=O)[O-])NCc1cnc(Cl)s1		inactive
CCNP(=S)(OC)O/C(C)=C/C(=O)OC(C)C (stereo not given)		inactive
CCOC(=O)C(C)OC(=O)c1cc(Oc2ccc(C(F)(F)F)cc2Cl)ccc1[N+](=O)[O-] (stereo not given)		inactive
COCc1cnc(C2=NC(C)(C(C)C)C(=O)N2)c(C(=O)O)c1 (stereo not given)		inactive
Cc1cc(C)nc(Nc2ccccc2)n1		inactive
CCCCOCN(C(=O)CCl)c1c(CC)cccc1CC		inactive
